The panel holds about 83,000 compounds, 20% with a hit somewhere; the sample as a whole holds those more often.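 Single-dose data. Exposure time 48 hours. Values below 10 considered active.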 Unmarked numbers belong to inactive results. Calls of active or inactive are those of the source.
Test system: OVCAR-5 ovarian
Assay: NCI-60 one-dose screen, 48 h (100 = growth as untreated, 0 = no growth, -100 = all killed)
Settings: 10 µM
Method: Growth inhibition of the OVCAR-5 human tumor cell line is measured as a screen for anti-cancer activity. Cells are grown in 96 well plates and exposed to the test compound for 48 hours. Compounds are tested at a single concentration, which is 10^-5 M for most compounds. The reported endpoint is percent growth (GI% or GIPRCNT), where numbers from 0 - 100% represent growth inhibition, and numbers from -100% - 0 represent cell death. For example, a value of 40 represents 60% growth inhibition. A value of 0 means no net growth occurred over the course of the experiment. A value of -40 indicates 40% of cells at the beginning of the experiment died by the end of the experiment. A value of -100 means all cells are dead at the end of the experiment.
NCI-60 Human Tumor Cell Lines Screen was performed using the standard one-dose NCI protocol, which is described in more detail at https://dtp.cancer.gov/discovery_development/nci-60/default.htm.
Compounds with GIPRCNT values below 10 were considered active. Activity score was based on GIPRCNT using the following formula: […]
Score is 0 for GIPRCNT values of 100 or above, 50 for GIPRCNT values of 0, and 100 for GIPRCNT values of -100.

Structure (SMILES) | growth
COc1cc(-c2cc(/C=C/C(=O)c3ccc(N)cc3)[nH]n2)cc(OC)c1OC | -15% (active)
CN(C)CC(O)c1ccc2cc(Br)c3ccccc3c2c1 (stereo not given) | 68.4%
O=C1/C(=C\c2cn(C(=O)c3ccc(Cl)cc3)c3ccccc23)c2ccccc2N1C(=O)c1ccc(Cl)cc1 | 115%
CC(=O)OCc1cc(-c2nc3ccccc3[nH]c2=O)nn1-c1ccc(Cl)cc1 | 99.6%
CCC(=O)N1C/C(=C/c2ccc(OC)cc2)C(=O)/C(=C/c2ccc(OC)cc2)C1 | 96.1%
O=C(Nc1ccccc1)Nc1cccc(-n2cc(-c3ccncc3)c(-c3ccc(O)c(Cl)c3)n2)c1 | 91.1%
CCN(CC)CCSCCCNc1c2ccc(Cl)cc2nc2ccc(OC)cc12 | -16.7% (active)
c1ccc(CSc2nnc3c4c5c(sc4nc(-c4cccnc4)n23)CCCCCC5)cc1 | 95.2%
C(CCCC1=NCCO1)CCCC1=NCCO1 | 100%
COC(=O)[C@@H]1[C@H](O)[C@H](C)[C@H](O)[C@@](C)(O)/C=C\C=C(C)C(=O)Nc2c(C)c(OC(C)=O)c3c(c2O)C(=O)C(C)=C2OCOC(=C23)C(C)=C[C@@](C)(O)[C@H](O)[C@@H](C)[C@H]1OC(C)=O | 97.7%
COc1cc(C(=O)N2CCN(c3ccccc3OC)CC2)c(N)cc1OCCCN1CCN(c2ccccc2OC)CC1 | 81.6%
Cc1c(Cl)cccc1NC(=O)c1sc2nc3c(cc2c1N)C(=O)CCC3 | 31.8%
COc1ccc(OC)c2c1C(=O)CC2C (stereo not given) | 112%
CN1CCC(CNc2cc(C3(C(=O)Nc4cc(C(=O)Nc5ccc(Cl)c(C(F)(F)F)c5)ccc4F)CC3)ncn2)CC1 | 71.6%
COc1cc(/C=C2\Oc3cc(OCC(=O)c4ccccc4)ccc3C2=O)cc(OC)c1OC | 136%
CCOC(=O)N1C/C(=C/c2ccc(Cl)cc2)C(=O)/C(=C/c2ccc(Cl)cc2)C1 | 120%
O=[N+]([O-])c1cccc(-c2ncc(-c3ccc(Cl)cc3Cl)[nH]2)c1 | 117%
CCCCCCc1cc(N=Nc2ccc(S(=O)(=O)Nc3cc(C)nc(C)n3)cc2)c(O)cc1O | 113%
O=C(Nc1ccncc1)C(=O)c1cn(S(=O)(=O)c2cc(Cl)cc(Cl)c2)c2ccccc12 | 89%
NC1=NC(=O)C(c2ccccc2)(c2ccccc2)S1 | 109%

Structure (SMILES) | growth
COc1cc(-c2nc(Nc3nc4ccccc4s3)[nH]c(=O)c2C#N)cc(OC)c1O | 109%
COc1cc(Cc2cc(-c3ccc(Cl)cc3)n[nH]c2=O)ccc1O | 115%
O=C(CC(C(=O)c1ccccc1)N1CCOCC1)c1ccccc1 (stereo not given) | 95.5%
Cc1ccc(Nc2nnc(-c3cc(-c4ccncc4)n(-c4ccccc4)n3)s2)cc1 | 104%
COc1cc(-c2cc(/C=C/C(=O)c3ccc4c(c3)OCO4)[nH]n2)cc(OC)c1OC | 83.3%
COc1cc2nc(Nc3cccc(C(=O)O)c3)nc(N)c2cc1OC | 114%
O=C1N=NC2=C1c1c3ccccc3c(O)n1CC2 | 103%
COc1cc(-c2cc(/C=C3\C(=O)Nc4cc(Cl)ccc43)[nH]n2)cc(OC)c1OC | 65%
COc1ccc(-c2ccc3cc(C(=O)Nc4ccc(O)c(C(=O)/C=C/c5cc(OC)c(OC)c(OC)c5)c4)ccc3c2)cc1 | 108%
Cc1nc2ccccc2c(N)c1-c1cc(C)c2c(C)nc3ccccc3c2n1 | 32.4%
COc1ccc(S(=O)(=O)NCCCNc2nccc(-c3c(-c4ccc(F)cc4)nc4sccn34)n2)cc1 | 92.6%
O=S(=O)(Nc1ccccn1)c1ccc(N=Nc2ccc(O)c3ncccc23)cc1 | 22.4%
Cc1cc(C)c(CCc2cc(C)c(C)cc2C)cc1C | 103%
CSC1=NCCCC1 | 112%
Cc1cc(Nc2ccc(Cl)cc2)nc(NCCCNc2ccnc3cc(Cl)ccc23)n1 | -5.16% (active)
C#Cc1ccc(-n2c(/C=C/c3ccc(C(F)(F)F)cc3)nc3ncccc3c2=O)cc1 | 68.8%
O=C(Nc1nc(-c2ccccc2Cl)cs1)c1cc(-c2ccc(Cl)cc2)nc2ccc(Cl)cc12 | 102%
COc1ccc2c(c1)N(CCO)C1=C(C(=O)OC1)C2c1cc(OC)c(OC)c(OC)c1 (stereo not given) | 39.8%
COc1ccc(-c2cc(-c3ccc(N(C)C)cc3)c(C#N)c(N3CCCC3)n2)cc1 | 64.8%
COc1ccc(-c2cc(-c3cccc(NS(C)(=O)=O)c3)nc(N)c2C#N)cc1 | 53.8%
